# PubChem BioAssay AID589 (National Center for Advancing Translational Sciences (NCATS), 2007)
# Hit rate of the full screen: of about 59,000 compounds, about 6,200 (11%) were called active. Inconclusive results (about 9%) are left out. Cut-off read from the data, not from the text of the source: active = max dye-equivalent concentration above about 10 nM; inconclusive = mostly about 1.1 nM to 9.6 nM; inactive = weaker than that. This excerpt belongs to a sample that is enriched for actives.
# Test: qHTS Assay for Spectroscopic Profiling in 4-MU Spectral Region
# Conditions: compound autofluorescence, 340/450 nm, 4-MU equivalents; hits give high values
# Summary of the method: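 Compounds in 100 mM Tris, pH 8.0, incubated 15 min at room temperature, then fluorescence read at 340 nm excitation/450 nm emission. Signal converted to 4-MU dye-equivalent concentration using an on-plate six-point 4-MU standard curve.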
row,Structure (SMILES),max dye-equivalent concentration
1,CCOC(=O)CN(C(=O)CN1CCOCC1)c1ccc(Br)cc1,inactive
2,O=C(c1cccs1)N1CCCC(c2nc(-c3ccc(F)cc3)no2)C1 (stereo unspecified),inactive
3,Cc1ccc(S(=O)(=O)N2CCCC2C(=O)NCc2ccco2)cc1 (stereo unspecified),inactive
4,CCOc1cccc(-n2nnnc2-c2ccc(OC)cc2)c1,inactive
5,CCOC(=O)CC1=CC(=O)Nc2ccccc2N1,inactive
6,CCN(CC)CCN1C(=O)C(=O)/C(=C(/O)c2ccc(OC)c(OC)c2)C1c1ccccn1 (stereo unspecified),33 nM (active)
7,CCn1nc(C(=O)OCC(=O)N2c3ccccc3CC2C)c2ccccc2c1=O (stereo unspecified),inactive
8,CC(C)Cc1ccc(S(=O)(=O)N2CCN(C(=O)c3ccco3)CC2)cc1,inactive
9,CCCCNC(=O)c1c[nH]c2ccc(S(=O)(=O)Nc3ccc(OCC)cc3)cc2c1=O,inactive
10,CCOC(=O)N1CCC(NC(=O)C(C)n2c3ccccc3c3cnn(C)c(=O)c32)CC1 (stereo unspecified),inactive
11,Cc1ccc(S(=O)(=O)N2CCC(C(=O)OCC(=O)N3CC(=O)Nc4ccccc43)CC2)cc1,inactive
12,CC(C)c1ccc(-c2nn[nH]n2)cc1,inactive
13,O=c1c(-c2ccc3c(c2)OCCO3)c(C(F)(F)F)oc2cc(O)cc(O)c12,inactive
14,Cc1ccnc(N2CCN(C(=O)CSc3nc4ccccc4nc3N3CCCCC3)CC2)c1,29 nM (active)
15,CCCC(=O)Nc1ccc2c(c1)nc1n2CCSC1,inactive
16,CC(=O)/C(=N\N=C(N)N)c1ccccc1,inactive
17,COc1ccc(C(c2nnnn2Cc2cccs2)N2CCN(c3ccccc3)CC2)cc1OC (stereo unspecified),inactive
18,COc1ccc(OC)c(C2N(c3ccccn3)C(=O)C3CCCN32)c1 (stereo unspecified),inactive
19,CNc1cc(-c2c(C)noc2C)ncn1,inactive
20,CCOc1cc(-c2nc3cc(C)ccn3c2NCC2CCCO2)ccc1O (stereo unspecified),68 nM (active)
21,Cc1cc(C(=O)OCC(=O)NCc2ccco2)c(C)n1-c1ccccc1,inactive
22,Cc1cc(C(F)(F)F)n2ncc(-c3ccccc3)c2n1,12 nM (active)
23,COCCn1c(=O)c(-c2cccs2)nc2cnc(N3CCN(C)CC3)nc21,14 nM (active)

row,Structure (SMILES),max dye-equivalent concentration
1,CN(C)C(=O)c1ccc(-c2cncnc2NC2CCNCC2)cc1,inactive
2,CN1CCN(CC(=O)C23CC4CC(CC(C4)C2)C3)CC1,inactive
3,Cc1ccc(S(=O)(=O)NCC(=O)N(CC(=O)NC2CCCCC2)Cc2ccco2)cc1,inactive
4,Cc1nc2ccc(NC(=O)N3CCC(c4ccccc4)C3)cc2nc1C (stereo unspecified),550 nM (active)
5,O=C(c1cccs1)N1CCN(C(=O)N2CCOCC2)CC1,inactive
6,Cc1nc2cnc(N3CCN(C)CC3)nc2n(CCC#N)c1=O,inactive
7,Cc1cc(C)c(C)c(S(=O)(=O)Nc2ccc(O)cc2)c1C,inactive
8,CCOc1cc(N2CCOCC2)c(OCC)cc1NC(=O)COc1cccc2cccnc12,16 nM (active)
9,COc1ccc(NC(=O)c2c(C)oc3c2CCCC3)cc1,inactive
10,c1coc(CNc2ncnc3ccccc23)c1,inactive
11,O=C1NC(c2cc3c(cc2Cl)OCO3)Oc2ccccc21 (stereo unspecified),inactive
12,O=C(OCCN1CCOCC1)C1(c2ccccc2)CCCCC1,inactive
13,CCSc1nc(C)nc2c1oc1ccccc12,inactive
14,O=C(Nc1ccc(Oc2ccccc2)cc1)c1ccco1,inactive
15,O=C(CSc1n[nH]c(-c2cccnc2)n1)Nc1ccnc2ccccc12,inactive
16,CCCn1c(=NC(C)=O)c(C(=O)OCC)cc2c(=O)n3ccccc3nc21,3500 nM (active)
17,O=C(CSc1nc(-c2ccco2)cc(C(F)(F)F)n1)NCc1cccs1,inactive
18,C=C(C)Cn1c(SCC(=O)NCc2ccco2)nc2sc3c(c2c1=O)CCC3,inactive
19,O=C(CSc1nc2ccccc2o1)N1CCN(c2ccccc2)CC1,inactive
20,c1ccc(CSc2nnc(-c3ccco3)n2Cc2ccccc2)cc1,inactive
21,CCOC(=O)CSc1nnc(CNC(=O)c2cccs2)n1-c1ccccc1,inactive
22,COCC(C)NC(=O)c1ccc(Cl)c(Cl)c1 (stereo unspecified),inactive
23,Cc1ccc(-n2ncc3c(N4CCN(c5ccc(F)cc5)CC4)ncnc32)c(C)c1,inactive

row,Structure (SMILES),max dye-equivalent concentration
1,Cc1ccc(N(C(=O)CC2NC(=O)NC2=O)C2(C(=O)NC3CCCC3)CCCCC2)cc1 (stereo unspecified),inactive
2,C=CCn1c(CC(=O)Nc2cccc(OC)c2)nnc1SCC(=O)NC1CCCCC1,inactive
3,Cc1ccc(Oc2ccc(N)cc2)cc1,inactive
4,COc1cc(C(=O)N(Cc2ccc(N(C)C)cc2)C2CCS(=O)(=O)C2)cc(OC)c1OC (stereo unspecified),inactive
5,Cc1[nH]c(N)nc(=S)c1CCCNc1ccccc1,inactive
6,O=C(O)Cc1ccc(NC(=O)c2cccs2)cc1,inactive
7,CCN(CC)S(=O)(=O)c1ccc2[nH]cc(C(=O)NCCc3ccccc3)c(=O)c2c1,inactive
8,CCn1c(SCC(=O)c2ccc(Cl)s2)nnc1-c1cccs1,inactive
9,O=C(O)C1=CCCN(CCON=C(c2ccccc2)c2ccccc2)C1,inactive
10,Cc1cc(N2CCCC2)n2nc(C)c(-c3ccccc3)c2n1,660 nM (active)
11,CCOc1ccccc1N=C1NC(=O)CS1,inactive
12,C=CCOc1ccc(C2/C(=C(\O)c3c(C)[nH]c(C(=O)OC)c3C)C(=O)C(=O)N2CCN(C)C)cc1 (stereo unspecified),inactive
13,Cn1c(=O)c(-c2ccccc2)nc2cnc(N3CCNCC3)nc21,270 nM (active)
14,COC(=O)Nc1nc2ccc(Sc3ccccc3)cc2[nH]1,14 nM (active)
15,CCOC(=O)CSc1nc2c(c(=O)n(Cc3ccccc3Cl)c(=O)n2C)n1C,inactive
16,CCC1(C)Cc2c(sc3nc4n(c(=O)c23)CCCS4)CO1 (stereo unspecified),47 nM (active)
17,CN(C)CCCn1c(N)c(C#N)c2nc(C#N)c(C#N)nc21,730 nM (active)
18,CCOC(=O)N1CCN(C(=O)CN(C2CCCCC2)S(C)(=O)=O)CC1,inactive
19,Cn1c(=O)c2c(nc(NCCc3ccccc3)n2Cc2ccccc2)n(C)c1=O,inactive
20,COc1ccccc1CNc1nc(-c2c(C)noc2C)nc2ccccc12,inactive
21,CCN(CC)S(=O)(=O)c1cccc(C(=O)NCC(=O)OCC(=O)NCc2ccccc2)c1,inactive
22,CCNc1ncc2ncc(=O)n(CCc3ccccc3)c2n1,75 nM (active)
23,O=C(Oc1ccc2c(c1)CN(Cc1ccccc1)CO2)c1ccccc1,inactive

row,Structure (SMILES),max dye-equivalent concentration
1,C=CCN(c1ccc(C(N)=O)cc1)S(C)(=O)=O,inactive
2,COc1ccc2nc(NC3=NCN(CC4CCCO4)CN3)nc(C)c2c1 (stereo unspecified),92 nM (active)
3,Cc1nnc2sc(-c3ccco3)nn12,inactive
4,CCCCNC(=O)CSc1nnc(-c2ccco2)n1C,inactive
5,CCn1c(COc2cccc(OC)c2)nnc1SCC(=O)N1CCOCC1,inactive
6,CCOc1ccc(N=C2SC(C(=O)O)CC(=O)N2C)cc1 (stereo unspecified),inactive
7,O=C(O)c1nn(-c2ccc(Cl)cc2)c2c1C(=O)c1ccccc1C2=O,inactive
8,CCCOc1cccc(C(=O)Nc2nnn(CCC)n2)c1,inactive
9,Cc1nn(-c2ccccc2)c2c1C(=O)NC(=O)C(C)(C)C2,inactive
10,O=C(COc1ccc2c3c(c(=O)oc2c1)CCC3)NC1CCCCC1,64 nM (active)
11,CCN1C(=O)/C(=C2\SC(N3CCCCC3)=NC2=O)c2ccccc21,18 nM (active)
12,Cc1nnc(SCC(=O)NCc2cccs2)[nH]c1=O,inactive
13,CNC(=O)Nc1cc(C(C)(C)C)no1,inactive
14,COc1ccc(-c2cn3ccsc3n2)cc1,inactive
15,COc1cccc(Cn2c(=O)c(C)nc3cnc(Oc4ccccc4)nc32)c1,inactive
16,c1ccc(CCc2nc(-c3ccncc3)no2)cc1,inactive
17,N#Cc1ccc(COC(=O)Cn2nnc(-c3ccccc3)n2)cc1,inactive
18,C[C@H](NC(=O)NCCc1ccccc1)C(=O)O,inactive
19,CC1CCc2c(sc3c2C2=NS(=O)(=O)CCN2C=N3)C1 (stereo unspecified),26 nM (active)
20,CCOc1cc(S(=O)(=O)NCc2ccc3c(c2)OCO3)ccc1F,inactive
21,COC(=O)c1ccc(Oc2nc(Nc3ccc(F)cc3)nc(N3CCCC3)n2)cc1,inactive
22,CCCCNC(=O)c1ccccc1NC(=O)c1ccccc1N(C)S(C)(=O)=O,inactive
23,CCNS(=O)(=O)c1ccc(NC(=O)Nc2cccc(C(F)(F)F)c2)cc1,inactive

row,Structure (SMILES),max dye-equivalent concentration
1,CCn1c(CNC(=O)c2ccc(OC)c(OC)c2)nnc1SCC(=O)Nc1ccccc1,inactive
2,O=C(c1ccccc1)c1ccc(OC(=O)N2CCCC2)cc1,inactive
3,COc1ccc(CCn2c(=N)c(C(=O)NCc3ccco3)cc3c(=O)n4cccc(C)c4nc32)cc1,11 nM (active)
4,CCSC1=C(C#N)C(=O)n2c1cc1c2CCCC1,inactive
5,N#Cc1cccc(NC(=O)CCC2CCCC2)c1,inactive
6,COC(=O)c1nc(NC(=O)c2ccc(Cl)cc2)n[nH]1,inactive
7,COc1ccc(-c2csc(N3CCN(Cc4ccc5c(c4)OCO5)CC3)n2)cc1,inactive
8,O=C(CC(Cc1ccccc1)C(=O)O)NCCc1ccc2c(c1)OCO2 (stereo unspecified),inactive
9,CC(C)C(=O)N1CCN(c2nc(-c3ccccc3)c3c(c2C#N)CC(C)(C)OC3)CC1,190 nM (active)
10,O=C(c1ccc([N+](=O)[O-])cc1)[C@@H](Br)[C@@H](Br)c1ccnc2ccccc12,inactive
11,COC(=O)CCNc1ccc2c(c1)OCCO2,inactive
12,CC(C)c1nc(N2CCOCC2)c(C#N)c2c1COC(C)(C)C2,140 nM (active)
13,CCOC(=O)N1CCN(C(=O)c2n[nH]c(=O)c3ccccc23)CC1,inactive
14,COc1ccc(CC(=O)Nc2nc3n(n2)C(c2ccccc2)CC(=O)N3)cc1OC (stereo unspecified),inactive
15,CCn1c(SCC(=O)Nc2cc(C)c(Cl)cc2OC)nnc1-c1ccco1,inactive
16,CCC(c1nnnn1Cc1ccco1)N(CCc1ccccc1)Cc1cc2ccc(OC)cc2[nH]c1=O (stereo unspecified),inactive
17,COc1ccccc1NC(=O)C1=C(C)NC2=C(C(=O)CCC2)C1c1ccc(C)o1 (stereo unspecified),16 nM (active)
18,O=C(CCN1C(=O)c2ccncc2C1=O)Nc1ccc2c(c1)OCCO2,inactive
19,O=C(NCCSc1ccccc1)c1ccco1,inactive
